Where a name gives a salt, the structure may show the parent alone.
What was measured:
Details in all cases: incubation time: 27 h, anaerobic, 37 °C;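 for the amine columns active = adjusted P below 0.05 in both replicates with a change the same way and a mean fold change under 0.8 or over 1.25; inactive = the rest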
[1] = test system: Clostridium sporogenes DSM 1664; assay: growth (OD595) fold change vs plate DMSO controls (fold change (ratio)); higher = more growth
How it was run: (§1)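 To obtain OD, 595 nm absorbance readings were blank-subtracted, corrected for compound background using 20 µM compound solutions in water, and multiplied by a calibration factor of 5. They came from 96-well mGAM cultures grown anaerobically for 27 h at 37 °C and shaken before reading. Growth is the fold change relative to the median of plate DMSO controls. Two biological replicates were averaged, and fold changes above 1.5 were set to NA.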

Escherichia coli IAI1 [2] = assay: as above
How it was run: as §1

[3] = test system: Klebsiella aerogenes DSM 30053; assay: as above
How it was run: as §1

[4] = test system: Ruminococcus gnavus DSM 108212; assay: as above
How it was run: as §1

[5] = test system: Klebsiella aerogenes DSM 30053; assay: fold change of Histamine concentration vs plate DMSO controls (fold change (ratio)); higher = more amine produced, active = hit call of the paper (significant change in both replicates, either direction)
How it was run: (§2)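 Amines were quantified by LC–triple-quadrupole MS in dynamic MRM mode against external calibration curves, with drift correction within each batch. The samples were whole anaerobic mGAM cultures of four gut bacterial strains, grown for 27 h at 37 °C in 80 µL wells and extracted with cold acetonitrile/methanol with 0.1% formic acid, then centrifuged. Values are reported as fold change over DMSO controls on the same plate. The mean of 2 biological replicates is given.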

[6] = test system: Clostridium sporogenes DSM 1664; assay: fold change of Tryptamine concentration vs plate DMSO controls (fold change (ratio)); higher = more amine produced, active = hit call of the paper (significant change in both replicates, either direction)
How it was run: as §2

[7] = test system: Ruminococcus gnavus DSM 108212; assay: as above
How it was run: as §2

Escherichia coli IAI1 [8] = assay: fold change of Putrescine concentration vs plate DMSO controls (fold change (ratio)); higher = more amine produced, active = hit call of the paper (significant change in both replicates, either direction)
How it was run: as §2

[9] = test system: Klebsiella aerogenes DSM 30053; assay: as above
How it was run: as §2

Escherichia coli IAI1 [10] = assay: fold change of Cadaverine concentration vs plate DMSO controls (fold change (ratio)); higher = more amine produced, active = hit call of the paper (significant change in both replicates, either direction)
How it was run: as §2

[11] = test system: Klebsiella aerogenes DSM 30053; assay: as above
How it was run: as §2

[12] = test system: Ruminococcus gnavus DSM 108212; assay: fold change of 2-Phenylethylamine concentration vs plate DMSO controls (fold change (ratio)); higher = more amine produced, active = hit call of the paper (significant change in both replicates, either direction)
How it was run: as §2

SMILES | growth [1] | growth (Escherichia coli IAI1 [2]) | growth [3] | growth [4] | fold change of Histamine concentration [5] | fold change of Tryptamine concentration [6] | fold change of Tryptamine concentration [7] | fold change of Putrescine concentration (Escherichia coli IAI1 [8]) | fold change of Putrescine concentration [9] | fold change of Cadaverine concentration (Escherichia coli IAI1 [10]) | fold change of Cadaverine concentration [11] | fold change of 2-Phenylethylamine concentration [12]
O=C(N[C@H](CO)[C@H](O)c1ccc([N+](=O)[O-])cc1)C(Cl)Cl [Chloramphenicol] (20 µM) | 1.25 | 0.0503 | 0.0799 | 1.08 | 0.0535 (active) | 0.64 (inactive) | 0.168 (active) | 0.245 (active) | 0.512 (active) | 0.0844 (active) | 0.383 (active) | 0.182 (active)
COC(=O)Nc1nc2cc([S+]([O-])c3ccccc3)ccc2[nH]1 (configuration not stated) [Oxfendazole] (20 µM) | 0.943 | 1.04 | 1.01 | 0.99 | 1.01 (inactive) | 1.01 (inactive) | 1.04 (inactive) | 0.99 (inactive) | 1.04 (inactive) | 0.981 (inactive) | 1.04 (inactive) | 0.999 (inactive)
CC(C)Nc1cccnc1N1CCN(C(=O)c2cc3cc(NS(C)(=O)=O)ccc3[nH]2)CC1 [Delavirdine] (20 µM) | 1.03 | 1.01 | 0.995 | 0.754 | 1.04 (inactive) | 0.965 (inactive) | 1.05 (inactive) | 0.984 (inactive) | 0.906 (inactive) | 1.04 (inactive) | 1.05 (inactive) | 1.04 (inactive)
CC[C@H]1OC(=O)[C@H](C)[C@@H](O[C@H]2C[C@@](C)(OC)[C@@H](O)[C@H](C)O2)[C@H](C)[C@@H](O[C@@H]2O[C@H](C)C[C@H](N(C)C)[C@H]2O)[C@](C)(O)C[C@@H](C)/C(=N\OCOCCOC)[C@H](C)[C@@H](O)[C@]1(C)O [Roxithromycin] (20 µM) | 0.00175 | 0.826 | 0.95 | 0.194 | 0.995 (inactive) | 0.0367 (active) | 0.0981 (active) | 0.576 (active) | 0.973 (inactive) | 0.909 (inactive) | 1 (inactive) | 0.123 (active)
CCCc1cc(=O)[nH]c(=S)[nH]1 [Propylthiouracil] (20 µM) | 0.934 | 1.06 | 0.995 | 1.05 | 0.972 (inactive) | 1.03 (inactive) | 1.04 (inactive) | 1.05 (inactive) | 1.01 (inactive) | 0.974 (inactive) | 0.995 (inactive) | 1.03 (inactive)
CN[C@@H]1[C@@H](O[C@H]2O[C@H](CO)[C@@H](N)[C@H](O)[C@H]2O)OC2C[C@@H](N)[C@@H](O[C@H]3[C@H](O)[C@@H](O)[C@H](N)C[C@@H]3N)OC2[C@@H]1O (some centres not stated) [Apramycin] (20 µM) | 1.18 | 0.982 | 0.996 | 1.03 | 1.05 (inactive) | 0.998 (inactive) | 0.96 (inactive) | 1 (inactive) | 1.05 (inactive) | 1 (inactive) | 1.02 (inactive) | 0.905 (inactive)
O=C1OCCN1/N=C/c1ccc([N+](=O)[O-])o1 [Furazolidone] (20 µM) | 0.395 | 1.04 | 0.855 | 1.22 | 0.991 (inactive) | 0.402 (inactive) | 0.973 (inactive) | 0.81 (inactive) | 0.937 (inactive) | 1.75 (active) | 1 (inactive) | 1.11 (inactive)
CC(C)NCC(O)COc1ccc(CCOCC2CC2)cc1 (configuration not stated) [Betaxolol hydrochloride] (20 µM) | 1.11 | 0.969 | 1.07 | 0.967 | 0.935 (inactive) | 0.955 (inactive) | 1 (inactive) | 1.02 (inactive) | 0.994 (inactive) | 0.99 (inactive) | 1 (inactive) | 1.01 (inactive)
CCc1cc(Cl)c(OC)c(C(=O)NC[C@@H]2CCCN2CC)c1O [(S,-) Eticlopride hydrochloride] (20 µM) | 0.973 | 0.985 | 1.02 | 0.979 | 1.04 (inactive) | 0.99 (inactive) | 0.88 (inactive) | 0.975 (inactive) | 1.02 (inactive) | 1.01 (inactive) | 0.985 (inactive) | 0.939 (inactive)
CC(=O)OCC(=O)[C@@]1(O)[C@H](C)C[C@H]2[C@@H]3CCC4=CC(=O)C=C[C@]4(C)[C@@]3(F)[C@@H](O)C[C@@]21C [Dexamethasone acetate] (20 µM) | 1.05 | 1.01 | 0.986 | 0.878 | 1.02 (inactive) | 1.06 (inactive) | 1.01 (inactive) | 0.987 (inactive) | 1.02 (inactive) | 1.02 (inactive) | 0.983 (inactive) | 0.993 (inactive)
CC(C)(C#N)c1cc(Cn2cncn2)cc(C(C)(C)C#N)c1 [Anastrozole] (20 µM) | 0.911 | 1.16 | 1.01 | 1.02 | 1.02 (inactive) | 1.11 (inactive) | 1.09 (inactive) | 1.06 (inactive) | 0.954 (inactive) | 1.01 (inactive) | 0.994 (inactive) | 1.1 (inactive)

— the supplement of paper PMC12494721
